High-throughput results: PubChem, The Scripps Research Institute Molecular Screening Center
CHRM1 agonist: agonists of human M1 muscarinic receptor. activation, % at 3 µM. CHO-K1 hM1, Fluo-8 calcium fluorescence, agonist mode; 0% DMSO, 100% acetylcholine EC100. P11229. AID 588814. 0.33% of 360,000 active;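 active = activation above the run's mean compound activation plus 3 SD, cut at about 16% in these data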;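 also: peak over basal fluorescence ratio within a 140 s kinetic read after compound addition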
Target sequence (P11229 whole entry, looked up): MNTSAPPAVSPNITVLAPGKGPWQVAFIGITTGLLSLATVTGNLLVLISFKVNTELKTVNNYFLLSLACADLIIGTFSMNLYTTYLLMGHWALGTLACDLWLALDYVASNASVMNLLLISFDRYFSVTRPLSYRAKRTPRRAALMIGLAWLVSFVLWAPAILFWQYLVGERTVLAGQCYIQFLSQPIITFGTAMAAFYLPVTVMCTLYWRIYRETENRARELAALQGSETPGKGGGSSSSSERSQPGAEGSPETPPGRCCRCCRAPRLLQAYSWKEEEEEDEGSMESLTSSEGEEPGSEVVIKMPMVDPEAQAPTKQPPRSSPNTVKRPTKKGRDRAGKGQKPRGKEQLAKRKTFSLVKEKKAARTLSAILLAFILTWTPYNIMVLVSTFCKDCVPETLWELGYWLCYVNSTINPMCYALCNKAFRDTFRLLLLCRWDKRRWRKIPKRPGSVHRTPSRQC
CHRM4 antagonist: CHRM4 antagonism in calcium assay. P08173. inhibition, % at 3 µM. CHO-hM4 cells, ACh EC80, Fluo-8 calcium fluorescence. 0.73% of 360,000 active;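 active = inhibition above its plate's cutoff, the mean inhibition of sample wells plus 3 SD, cut at about 27% in these data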
CHRM1 antagonist: antagonists of human M1 muscarinic receptor | P11229 | CHO-K1 hM1, Fluo-8 calcium fluorescence, ACh EC80 antagonist | inhibition, % at 3 µM | 1.3% of 360,000 active | AID 588852;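 active = percent inhibition above its own plate's cutoff, namely the mean of that plate's compound wells plus 3 SD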;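 also: peak over basal fluorescence ratio during 140 s after agonist addition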
M1 PAM: human CHRM1 positive allosteric modulation. activation, % at 3 µM. P11229. 0.088% of 360,000 active. AID 588819. CHO-K1 hM1, Fluo-8 calcium fluorescence, ACh EC20; 0% = ACh EC20, 100% = maximal ACh; in the data active = activation above about 19%, passing the limit was not always enough
CHRM4 PAM: CHRM4 positive allosteric modulation; P08173; CHO-K1 hM4/Gqi5, Fluo-8 calcium fluorescence, ACh EC20; 0% = ACh EC20, 100% = maximal ACh; activation, % at 3 µM; 0.4% of 360,000 active; AID 624126;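 active = activation above its plate's cutoff, the mean activation of sample wells plus 3 SD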
M4 ag: agonists of human muscarinic M4 receptor (CHRM4); P08173; CHO-K1 hM4/Gqi5, Fluo-8 calcium fluorescence; vehicle 0%, full acetylcholine response 100%; activation, % at 3 µM; 0.14% of 360,000 active; AID 624127;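 active = activation above the run mean over all test wells plus 3 SD, cut at about 32% in these data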;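 also: peak over basal fluorescence ratio per well then scaled between controls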
Large screens that a line does not name were inactive. Compounds with a hit are over-represented: about 2.2% of the library has one in this group of screens.

Cc1ccc(NC(=O)CC2SC(=NC3CCCCC3)NC2=O)cc1 (configuration not stated)	CHRM4 PAM 18
CN(C)c1nccc(N(Cc2ccccc2)Cc2ccccc2)c1C#N	CHRM1 antagonist 55
O=C(CSc1ccc2nnc(-c3ccccc3)n2n1)NCc1ccc2c(c1)OCO2	none
CSc1nc2sc3c(c2c(=O)n1C1CCCCC1)CCN(C)C3	CHRM1 antagonist 29
CN(CC(=O)N1CCCc2c1c(=O)oc1ccc(O)cc21)Cc1ccccc1	CHRM1 antagonist 24.4
COc1ccc(CC(=O)Nc2cccc(-c3nnc(-c4ccccc4)o3)c2)cc1OC	CHRM1 antagonist 29
COc1ccc(CC(=O)Nc2ccc(N3CCN(c4ccc(OC)cc4)CC3)c(C#N)c2)cc1	none
OC(c1ccc(F)cc1)c1nc(-c2cncnc2)cs1 (configuration not stated)	none
Cc1ccccc1-c1cc(C(=O)Nc2sc(C(=O)OC(C)C)c(C)c2C#N)c2ccccc2n1	CHRM1 antagonist 31
COC(=O)c1ccc(N2C(=O)c3cc(N4CCOCC4)c([N+](=O)[O-])cc3C2=O)cc1	none
O=C(Nc1cc(F)c(Br)cc1F)c1ccc(Cl)cc1	CHRM1 antagonist 39
COc1ccc(CCNC(=O)c2ccc(CN3CCC(Cc4ccccc4)CC3)cc2)cc1	none
CSc1ccc(OC2CCN(Cc3ccccc3)CC2)cc1	none
C[C@H](CO)N1C[C@H](C)[C@@H](CN(C)S(=O)(=O)c2ccccc2)OCc2cn(nn2)CCCC1=O	CHRM1 antagonist 24
O=C(CNC(=O)c1ccco1)NCC(=O)OCc1cccc(Cl)c1	CHRM4 PAM 43.6
Cc1cc(C)cc(OCC2CNC(=O)O2)c1 (configuration not stated)	none
COc1ccc(CCNc2nc(-c3cccnc3)nc3ccccc23)cc1OC	CHRM4 antagonist 28, CHRM1 antagonist 25
CCOC(=O)c1ccc(NC(=O)c2ccc(C)c(S(=O)(=O)N3CCOCC3)c2)cc1	CHRM4 antagonist 39, CHRM1 antagonist 51
Cc1ccccc1NC(=O)CC1SC(=NC2CCCCC2)NC1=O (configuration not stated)	none
C[C@@]12C(=O)Nc3ccc(Cl)cc3C(=O)N1[C@H]1c3ccccc3OC[C@@H]1[C@@H]2c1ccccc1	CHRM4 antagonist 41, CHRM1 antagonist 33
CN(C)S(=O)(=O)c1ccc(C(=O)Nc2nc(-c3cc4ccccc4o3)cs2)cc1	CHRM1 antagonist 24
CC(=O)c1nn(-c2cccc(Br)c2)cc1C(=O)c1ccc2ccccc2c1	CHRM1 antagonist 35
CC(Nc1nc(-c2ccccc2)nc2ccccc12)c1ccccc1 (configuration not stated)	none
O=[N+]([O-])c1ccc(S(=O)Cc2ccccc2)c([N+](=O)[O-])c1 (configuration not stated)	CHRM4 antagonist 77
C=C(C)CSc1nc2sc3c(c2c(=O)n1C1CCCCC1)CCN(C)C3	CHRM1 antagonist 31
Cc1ccc(C(=O)N(Cc2cccs2)C2CCS(=O)(=O)C2)cc1 (configuration not stated)	none
C#CC[N+](C)(C)CCCCCCCC	none
CCOc1ccc(CN(C(=O)c2oc3cc(C)ccc3c2C)C2CCS(=O)(=O)C2)cc1 (configuration not stated)	none
CCN(C(=O)COC(=O)c1ccc(S(=O)(=O)N2CCCc3ccccc32)cc1)C1CCS(=O)(=O)C1 (configuration not stated)	CHRM1 antagonist 72
O=C(CN1C(=O)NC2(CCCC2)C1=O)Nc1ccc(S(=O)(=O)N2CCOCC2)cc1	none
CCOc1ccc(CCNC(=O)C2CCN(c3nnc(-n4cccc4)s3)CC2)cc1	none
Cc1ccc(N2CN(CCc3ccccc3)CNC2=S)cc1	CHRM4 PAM 14
